Consider 32 targets from the supplement of paper PMC12067093, “Discovery and optimisation of a covalent ligand for TRIM25 and its application to targeted protein ubiquitination” (Chemical Science, 2025).

The full data set covers some 21,000 targets. This sample favours those with the largest changes.
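Note: competitive chemoproteomic profiling in live THP-1 cells with an iodoacetamide desthiobiotin (IA-DTB) probe, comparing probe-labelled peptide intensities in compound-treated cells against DMSO-treated controls.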

Compound in one test: CC1Cc2ccccc2N1C(=O)C1CCCN(C1)C(=O)CCl (mixture of isomers) [TRIM25 ligand 11 (diastereomer mixture)]
Briefly: probe-labelled cysteine peptide fold change vs DMSO (competition) (log2 fold change); higher = less target engagement (more negative = stronger competition). To be noted: 10 µM; THP-1; incubation time: 4 h.
On to “MAPRE2_Q15555_279_EIELLCQEHGQENDDLVQR (UniProt Q15555)”, for which the “probe-labelled cysteine peptide fold change” value was -0.0442.

In the case of “NACC1_Q96RE7_178_VKTEQQESDSVQCMPVAK (UniProt Q96RE7)”, the “probe-labelled cysteine peptide fold change” value is -0.28.

As for “NCAPH_Q15003_114_FTNTQITEHYSTCIK (UniProt Q15003)”, the “probe-labelled cysteine peptide fold change” value stood at 0.199.

For the target “NASP_P49321_568_LGEVSVESENYVQAVEEFQSCLNLQEQYLEAHDR (UniProt P49321)”, the “probe-labelled cysteine peptide fold change” value was -0.127.

In the case of “MIS12_Q9H081_133_YKTELCTK (UniProt Q9H081)”, the “probe-labelled cysteine peptide fold change” value is -0.0461.

Take “MFSD2A_Q8NA29_44_KQQLSVCNK (UniProt Q8NA29)”: the “probe-labelled cysteine peptide fold change” value was -0.207.

As to “METTL5_Q9NRN9_107+110_NAEEFELTNIDMVQCDVCLLSNR (UniProt Q9NRN9)”, the “probe-labelled cysteine peptide fold change” value is -0.067.

On to “MICAL2_O94851_1059_PHFIHCK (UniProt O94851)”, for which the “probe-labelled cysteine peptide fold change” value amounted to 0.00568.

On to “NAA25_Q14CX7_339_SQGCNDEYK (UniProt Q14CX7)”, for which the “probe-labelled cysteine peptide fold change” value stood at 0.0881.

As for “MTMR3_Q13615_188_LCGSYPQELIVPAWITDK (UniProt Q13615)”, the “probe-labelled cysteine peptide fold change” value is 0.105.

As for “MYADM_Q96S97_279_SRDVSCSR (UniProt Q96S97)”, the “probe-labelled cysteine peptide fold change” value worked out at 1.04.

As to “MYO18A_Q92614_1046_LHFVHCFLPVAEGWAGEPR (UniProt Q92614)”, the “probe-labelled cysteine peptide fold change” value came out at 0.231.

Regarding “MDN1_Q9NU22_1394_ALEFGEPVLLVGDTGCGK (UniProt Q9NU22)”, the “probe-labelled cysteine peptide fold change” value was -0.0161.

In the case of “MCL1_Q07820_286_TINQESCIEPLAESITDVLVR (UniProt Q07820)”, the “probe-labelled cysteine peptide fold change” value was -0.36.

Take “MGST3_O14880_56_YKVEYPIMYSTDPENGHIFNCIQR (UniProt O14880)”: the “probe-labelled cysteine peptide fold change” value came to 0.0746.

As to “NBEAL2_Q6ZNJ1_2335_ALEGIISNFGQTPCQLLK (UniProt Q6ZNJ1)”, the “probe-labelled cysteine peptide fold change” value was found to be 0.0509.

On to “MKNK2_Q9HBH9_136_EVEMLYQCQGHR (UniProt Q9HBH9)”, for which the “probe-labelled cysteine peptide fold change” value was 0.495.

In the case of “NADK2_Q4G0N4_311_SSGLNLCTGTGSK (UniProt Q4G0N4)”, the “probe-labelled cysteine peptide fold change” value was -0.0288.

As for “NAXD_Q8IW45_261_GERDILSNGQQVLVCSQEGSSR (UniProt Q8IW45)”, the “probe-labelled cysteine peptide fold change” value worked out at 0.0581.

Take “LYAR_Q9NX58_30_NCECLSCIDCGK (UniProt Q9NX58)”: the “probe-labelled cysteine peptide fold change” value is -0.0598.

In the case of “MCM2_P49736_624_CTVIAAANPIGGR (UniProt P49736)”, the “probe-labelled cysteine peptide fold change” value was 0.0682.

“MCM3AP_O60318_439_SESTDSLGGLSPSEVTAIQCK (UniProt O60318)”: the “probe-labelled cysteine peptide fold change” value was -0.0427.

Consider “NAPA_P54920_212+215_AALCHFCIDMLNAK (UniProt P54920)”, for which the “probe-labelled cysteine peptide fold change” value was -0.0124.

Take “MSH6_P52701_1158+1165_QAGLLAVMAQMGCYVPAEVCR (UniProt P52701)”: the “probe-labelled cysteine peptide fold change” value is -0.115.

With “MOV10_Q9HCE1_172_NGGTQSVTLTHLFPLCR (UniProt Q9HCE1)”, the “probe-labelled cysteine peptide fold change” value was 0.234.

For “MATR3_P43243_230_CRDDSFFGETSHNYHK (UniProt P43243)”, the “probe-labelled cysteine peptide fold change” value is 0.0188.

“MYO1G_B0I1T2_618_LDENHCR (UniProt B0I1T2)”: the “probe-labelled cysteine peptide fold change” value is 0.054.

Regarding “MIF_P14174_81_LLCGLLAER (UniProt P14174)”, the “probe-labelled cysteine peptide fold change” value is -0.156.

With “MCM6_Q14566_351_NLYHNLCTSLFPTIHGNDEVK (UniProt Q14566)”, the “probe-labelled cysteine peptide fold change” value amounted to 0.107.

For the target “MAVS_Q7Z434_33_NFSNFCNVDVVEILPYLPCLTAR (UniProt Q7Z434)”, the “probe-labelled cysteine peptide fold change” value came out at 0.142.

For “MACF1_Q9UPN3_5309_DCDVQGLEHDMEEINAR (UniProt Q9UPN3)”, the “probe-labelled cysteine peptide fold change” value came out at 0.136.

For “MGMT_P16455_145_GNPVPILIPCHR (UniProt P16455)”, the “probe-labelled cysteine peptide fold change” value is -0.499.

The same test, now with this note: 50 µM; THP-1; incubation time: 4 h.
As to “MAPRE2_Q15555_279_EIELLCQEHGQENDDLVQR (UniProt Q15555)”, the “probe-labelled cysteine peptide fold change” value was -0.23.

With “NACC1_Q96RE7_178_VKTEQQESDSVQCMPVAK (UniProt Q96RE7)”, the “probe-labelled cysteine peptide fold change” value is -0.426.

With “NCAPH_Q15003_114_FTNTQITEHYSTCIK (UniProt Q15003)”, the “probe-labelled cysteine peptide fold change” value was -0.135.

“NASP_P49321_568_LGEVSVESENYVQAVEEFQSCLNLQEQYLEAHDR (UniProt P49321)”: the “probe-labelled cysteine peptide fold change” value amounted to 0.217.

Regarding “MIS12_Q9H081_133_YKTELCTK (UniProt Q9H081)”, the “probe-labelled cysteine peptide fold change” value was 0.0357.

In the case of “MFSD2A_Q8NA29_44_KQQLSVCNK (UniProt Q8NA29)”, the “probe-labelled cysteine peptide fold change” value was -0.294.

With “METTL5_Q9NRN9_107+110_NAEEFELTNIDMVQCDVCLLSNR (UniProt Q9NRN9)”, the “probe-labelled cysteine peptide fold change” value is -0.00432.

Consider “MICAL2_O94851_1059_PHFIHCK (UniProt O94851)”, for which the “probe-labelled cysteine peptide fold change” value is 0.0284.

Take “NAA25_Q14CX7_339_SQGCNDEYK (UniProt Q14CX7)”: the “probe-labelled cysteine peptide fold change” value is -0.0602.

Consider “MTMR3_Q13615_188_LCGSYPQELIVPAWITDK (UniProt Q13615)”, for which the “probe-labelled cysteine peptide fold change” value amounted to 0.265.

In the case of “MYADM_Q96S97_279_SRDVSCSR (UniProt Q96S97)”, the “probe-labelled cysteine peptide fold change” value stood at 1.29.

As for “MYO18A_Q92614_1046_LHFVHCFLPVAEGWAGEPR (UniProt Q92614)”, the “probe-labelled cysteine peptide fold change” value amounted to 0.422.

With “MDN1_Q9NU22_1394_ALEFGEPVLLVGDTGCGK (UniProt Q9NU22)”, the “probe-labelled cysteine peptide fold change” value amounted to 0.145.

As for “MCL1_Q07820_286_TINQESCIEPLAESITDVLVR (UniProt Q07820)”, the “probe-labelled cysteine peptide fold change” value is -0.583.

With “MGST3_O14880_56_YKVEYPIMYSTDPENGHIFNCIQR (UniProt O14880)”, the “probe-labelled cysteine peptide fold change” value was -0.113.

Regarding “NBEAL2_Q6ZNJ1_2335_ALEGIISNFGQTPCQLLK (UniProt Q6ZNJ1)”, the “probe-labelled cysteine peptide fold change” value is -0.034.

Consider “MKNK2_Q9HBH9_136_EVEMLYQCQGHR (UniProt Q9HBH9)”, for which the “probe-labelled cysteine peptide fold change” value was determined as 0.556.

“NADK2_Q4G0N4_311_SSGLNLCTGTGSK (UniProt Q4G0N4)”: the “probe-labelled cysteine peptide fold change” value is -0.0319.

Consider “NAXD_Q8IW45_261_GERDILSNGQQVLVCSQEGSSR (UniProt Q8IW45)”, for which the “probe-labelled cysteine peptide fold change” value stood at 0.131.

For “LYAR_Q9NX58_30_NCECLSCIDCGK (UniProt Q9NX58)”, the “probe-labelled cysteine peptide fold change” value is -0.0603.

For “MCM2_P49736_624_CTVIAAANPIGGR (UniProt P49736)”, the “probe-labelled cysteine peptide fold change” value stood at 0.0292.

For “MCM3AP_O60318_439_SESTDSLGGLSPSEVTAIQCK (UniProt O60318)”, the “probe-labelled cysteine peptide fold change” value was -0.262.

With “NAPA_P54920_212+215_AALCHFCIDMLNAK (UniProt P54920)”, the “probe-labelled cysteine peptide fold change” value was determined as 0.149.

“MSH6_P52701_1158+1165_QAGLLAVMAQMGCYVPAEVCR (UniProt P52701)”: the “probe-labelled cysteine peptide fold change” value is -0.66.

Turning to “MOV10_Q9HCE1_172_NGGTQSVTLTHLFPLCR (UniProt Q9HCE1)”, the “probe-labelled cysteine peptide fold change” value stood at 0.148.

With “MATR3_P43243_230_CRDDSFFGETSHNYHK (UniProt P43243)”, the “probe-labelled cysteine peptide fold change” value was -0.0509.

With “MYO1G_B0I1T2_618_LDENHCR (UniProt B0I1T2)”, the “probe-labelled cysteine peptide fold change” value turned out to be 0.247.

In the case of “MIF_P14174_81_LLCGLLAER (UniProt P14174)”, the “probe-labelled cysteine peptide fold change” value was -0.117.

For the target “MCM6_Q14566_351_NLYHNLCTSLFPTIHGNDEVK (UniProt Q14566)”, the “probe-labelled cysteine peptide fold change” value is 0.0102.

Consider “MAVS_Q7Z434_33_NFSNFCNVDVVEILPYLPCLTAR (UniProt Q7Z434)”, for which the “probe-labelled cysteine peptide fold change” value turned out to be 0.343.

As to “MACF1_Q9UPN3_5309_DCDVQGLEHDMEEINAR (UniProt Q9UPN3)”, the “probe-labelled cysteine peptide fold change” value is -0.0387.

Turning to “MGMT_P16455_145_GNPVPILIPCHR (UniProt P16455)”, the “probe-labelled cysteine peptide fold change” value was -1.05.
